The values below come from PubChem BioAssay (NCATS).

Values without a mark were called inactive. Inconclusive results are not listed. Entries that show only a call come without a potency. Activity calls are given as the source filed them. The call rests on the fitted dose curve; in most records, active means well fitted curve in the direction sought with a large enough effect; inconclusive means small, poorly fitted or top-dose-only effect, or another doubt; inactive means no such curve, though single readings can be large; an effect the other way counts as inactive or inconclusive.

The target of assay [1] is Cytochrome P450 3A4 (Homo sapiens) (UniProt P08684). Description: qHTS Assay for Activators of Cytochrome P450 3A4 (AID 885). Further: nearly all actives have a fitted effect of over 65% in size. Further: potency means the concentration at half of the fitted maximal effect. In a few lines: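 Luminescent readout of luciferin formed from 25 uM Luciferin-PPXE (KM level) by 20 nM CYP3A4 in 200 mM KPO4, with 60 min NADPH-driven reaction at room temperature after 10 min compound exposure. Ketoconazole (57 uM) defined 100% inhibition.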
Chain of Cytochrome P450 3A4 (Homo sapiens) (P08684 whole entry, looked up): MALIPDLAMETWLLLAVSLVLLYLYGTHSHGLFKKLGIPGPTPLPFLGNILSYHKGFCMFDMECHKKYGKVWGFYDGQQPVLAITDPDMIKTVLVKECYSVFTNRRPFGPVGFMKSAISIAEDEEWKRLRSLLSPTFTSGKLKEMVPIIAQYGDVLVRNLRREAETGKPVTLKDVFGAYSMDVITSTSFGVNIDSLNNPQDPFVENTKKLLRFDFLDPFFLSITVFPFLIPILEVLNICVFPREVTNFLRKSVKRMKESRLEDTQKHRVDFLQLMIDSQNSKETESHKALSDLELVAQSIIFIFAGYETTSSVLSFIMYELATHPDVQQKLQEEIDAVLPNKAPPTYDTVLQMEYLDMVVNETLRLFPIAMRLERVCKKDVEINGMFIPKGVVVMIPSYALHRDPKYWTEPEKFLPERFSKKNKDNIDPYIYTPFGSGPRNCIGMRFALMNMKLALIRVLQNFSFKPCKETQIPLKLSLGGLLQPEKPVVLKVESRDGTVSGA
For orientation: Quantitative high-throughput screening tests each substance at several concentrations.

The target is the same in assay [2]. Briefly: qHTS Assay for Inhibitors and Substrates of Cytochrome P450 3A4 (AID 884). Further: nearly all actives have a fitted effect of over 50% in size. Further: potency means the concentration at half of the fitted maximal effect. On activity change, negative = inhibition: series mostly up to about 57 µM. In a few lines: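 Luminescent readout of luciferin produced by CYP3A4 (20 nM) dealkylation of Luciferin-PPXE, 25 uM (its KM). NADPH-driven reaction ran 60 min at RT after 10 min compound preincubation; data scaled to 57 uM ketoconazole as 100% inhibition.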
The nature of assay [3]: Confirmation and Secondary Assay for Modulators of Hemoglobin Beta Chain Splicing at IVS2 654 locus (AID 910).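 Further: HeLa cells stably carrying EGFP split by mutant beta-globin IVS2-654 intron.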 In a few lines:
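HeLa cells stably expressing EGFP interrupted by β-globin IVS2-654 intron, seeded overnight in Opti-MEM/2% FCS, then treated 2 days at 37 °C. Restored splicing read as total peak GFP intensity per well by laser scanning cytometry (488 nm excitation, 500–520 nm emission); 500 nM antisense PNA as control.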

Assay [4] in a line: Confirmation and Secondary Assay for Modulators of Hemoglobin Beta Chain Splicing at IVS2 705 locus (AID 930).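 Further: HeLa cells stably expressing the EGFP-705 splicing reporter; GFP fluorescence per well restored by corrected splicing of the IVS2-705 intron in EGFP; series mostly up to about 46 µM.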 In a few lines:
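Stable HeLa line with EGFP disrupted by mutant beta-globin intron 2 (705). Overnight attachment, then 2 days of compound at 37C, 5% CO2. Signal: peak GFP intensity summed over objects 5-250 µm.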

For assay [5], the target named is Alpha-galactosidase (Coffea arabica) (UniProt Q42656). Description: Counterscreen for Glucocerebrosidase Inhibitors: qHTS Assay for Coffee Bean alpha-Galactosidase at pH 4.5 (AID 957). Further: series mostly up to about 77 µM. In a few lines:
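Fluorogenic qHTS at pH 4.5 (citrate buffer with Tween-20): 2 nM enzyme, 80 uM 4-MU-alpha-galactoside substrate, compound titrated 0.7 nM to 77 uM, 20 min room temperature. Glycine/NaOH stop; 4-MU read Ex 365/Em 440; Hill-equation AC50 against no-enzyme and enzyme controls.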
Background: The purpose of a counterscreen is to sort out artefacts and off-target activity.

Assay [6] shares this target. Briefly: Counterscreen for Glucocerebrosidase Inhibitors: qHTS Assay for Coffee Bean alpha-Galactosidase at pH 5.9 (AID 998). An outline of the steps: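 Enzyme 2 nM + cpd (0.7 nM–77 uM titration) + 4-MU-alpha-Gal 80 uM, pH 5.9 citrate/Tween-20, RT 20 min, NaOH/glycine stop pH 10, fluor 365/440. Normalized to no-enzyme and full-activity controls; Hill-fit AC50.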
Assay [7] addresses Cytochrome P450 2D6 (Homo sapiens) (UniProt P10635). Description: qHTS Assay for Inhibitors and Substrates of Cytochrome P450 2D6 (AID 891). Further: potency means the concentration at half of the fitted maximal effect; nearly all actives have a fitted effect of over 60% in size. An outline of the steps:
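Luminescent read-out of luciferin formed by 5 nM human CYP2D6 demethylating 30 uM Luciferin-ME EGE (Km level) over 60 min at room temperature after NADPH regeneration addition. Data normalized to full inhibition by 1.43 uM quinidine.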

In assay [8] the target is Cytochrome P450 2C19 (Homo sapiens) (UniProt P33261). Briefly: qHTS Assay for Inhibitors and Substrates of Cytochrome P450 2C19 (AID 899). Further: potency means the concentration at half of the fitted maximal effect; nearly all actives have a fitted effect of over 60% in size. An outline of the steps: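 5 nM human CYP2C19 with 10uM Luciferin-H EGE (at KM) in 50mM KPO4, compound preincubated 10 min at 37C, then NADPH regeneration for 60 min at 37C. Luciferin read by luminescence after detection reagent; normalized to 57uM ketoconazole as full inhibition.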
Chain of Cytochrome P450 2C19 (Homo sapiens) (P33261 whole entry, looked up): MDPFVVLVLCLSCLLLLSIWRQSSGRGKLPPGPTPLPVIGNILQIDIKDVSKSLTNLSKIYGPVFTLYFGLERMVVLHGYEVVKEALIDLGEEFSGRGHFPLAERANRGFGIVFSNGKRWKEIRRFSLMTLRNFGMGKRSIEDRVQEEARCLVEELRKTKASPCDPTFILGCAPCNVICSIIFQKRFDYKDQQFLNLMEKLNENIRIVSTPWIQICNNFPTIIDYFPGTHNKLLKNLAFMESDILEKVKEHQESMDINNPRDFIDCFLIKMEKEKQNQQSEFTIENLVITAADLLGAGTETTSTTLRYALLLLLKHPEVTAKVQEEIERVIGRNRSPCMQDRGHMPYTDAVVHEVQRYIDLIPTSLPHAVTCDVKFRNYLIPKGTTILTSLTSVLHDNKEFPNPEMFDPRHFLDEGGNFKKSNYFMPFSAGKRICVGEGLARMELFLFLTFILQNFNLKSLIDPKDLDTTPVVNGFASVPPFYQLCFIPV

The target of assay [9] is Muscarinic acetylcholine receptor M1 (Rattus norvegicus) (UniProt P08482). Description: qHTS Assay for Antagonists of Acetylcholine Muscarinic M1 Receptor: Measurement of IP-One Response (AID 944). Further: potency means the concentration at half of the fitted maximal effect; nearly all actives have a fitted effect of over 75% in size. In a few lines: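 IP1 accumulation measured via TR-FRET between d2-IP1 and Eu-cryptate anti-IP1 antibody after carbachol (200 nM, EC80) stimulation for 30 min; rat M1-transfected CHO cells received compound 10 min before agonist.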
Chain of Muscarinic acetylcholine receptor M1 (Rattus norvegicus) (P08482 whole entry, looked up): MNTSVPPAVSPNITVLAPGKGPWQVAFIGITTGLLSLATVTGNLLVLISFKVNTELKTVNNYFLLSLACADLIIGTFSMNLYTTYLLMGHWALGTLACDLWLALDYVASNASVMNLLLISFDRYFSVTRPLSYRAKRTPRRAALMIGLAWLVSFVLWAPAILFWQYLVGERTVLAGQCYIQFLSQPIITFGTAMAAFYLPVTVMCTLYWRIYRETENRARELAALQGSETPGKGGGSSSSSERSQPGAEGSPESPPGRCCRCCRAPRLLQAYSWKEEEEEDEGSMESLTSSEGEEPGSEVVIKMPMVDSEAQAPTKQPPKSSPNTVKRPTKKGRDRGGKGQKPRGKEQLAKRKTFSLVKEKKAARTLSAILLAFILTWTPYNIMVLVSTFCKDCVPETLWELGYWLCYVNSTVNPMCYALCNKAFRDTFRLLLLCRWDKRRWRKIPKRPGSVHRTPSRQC

Chain of Alpha-galactosidase (Coffea arabica) (Q42656 whole entry, looked up): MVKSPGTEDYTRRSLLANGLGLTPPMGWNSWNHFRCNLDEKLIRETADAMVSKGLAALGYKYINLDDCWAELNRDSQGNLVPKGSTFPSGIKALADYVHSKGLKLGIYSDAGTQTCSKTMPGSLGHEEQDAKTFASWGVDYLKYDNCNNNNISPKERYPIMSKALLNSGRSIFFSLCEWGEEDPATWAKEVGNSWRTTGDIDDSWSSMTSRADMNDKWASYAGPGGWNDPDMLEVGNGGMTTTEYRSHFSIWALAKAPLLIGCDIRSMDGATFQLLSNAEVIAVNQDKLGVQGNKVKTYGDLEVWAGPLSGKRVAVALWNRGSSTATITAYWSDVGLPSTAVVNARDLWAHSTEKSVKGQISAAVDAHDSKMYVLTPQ
Chain of Cytochrome P450 2D6 (Homo sapiens) (P10635 whole entry, looked up): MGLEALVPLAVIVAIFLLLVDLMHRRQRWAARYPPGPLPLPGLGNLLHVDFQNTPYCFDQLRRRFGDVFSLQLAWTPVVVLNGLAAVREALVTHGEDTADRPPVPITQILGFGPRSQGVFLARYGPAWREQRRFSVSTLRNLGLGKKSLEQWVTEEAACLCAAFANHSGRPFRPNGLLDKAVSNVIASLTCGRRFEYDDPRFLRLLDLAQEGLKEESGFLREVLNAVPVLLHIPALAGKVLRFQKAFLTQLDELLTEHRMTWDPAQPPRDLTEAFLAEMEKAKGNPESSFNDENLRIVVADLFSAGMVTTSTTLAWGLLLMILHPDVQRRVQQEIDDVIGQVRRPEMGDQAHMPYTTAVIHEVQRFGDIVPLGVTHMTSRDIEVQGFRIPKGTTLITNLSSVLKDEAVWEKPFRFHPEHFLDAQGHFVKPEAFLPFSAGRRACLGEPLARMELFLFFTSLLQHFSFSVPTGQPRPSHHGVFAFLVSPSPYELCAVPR

For the molecule `C[C@]12CCC3c4ccc(OC(=O)c5ccccc5)cc4CCC3C1CCC2=O` (some centres not stated), the Potency result in assay [1] is “inactive”.
For the molecule `CC(=O)Oc1c2c(c(CC=C(C)C)c3c1C(=O)C1=CC4CC5C(C)(C)OC(C/C=C(\C)C(=O)O)(C4=O)[C@]15O3)OC(C)(CCC=C(C)C)C=C2` (some centres not stated), the Potency in assay [2] is 12600 nM (active). Further, the Potency result in assay [1] and in assay [3] was “inactive” each time. The molecule was called inactive in [4].
With `C[C@@]12CC[C@@H]3[C@H](CCC4=CC(=O)CC[C@]43C)[C@@H]1CC[C@@H]2C(=O)Cn1cnc2c(=S)nc[nH]c21`, in [2], the activity change, negative = inhibition was 119% [at 11.4 µM]. For the same molecule, the Potency in assay [1] is 3160 nM (active).
As for `CC[C@]1(O)CC(O[C@@H]2CC(N(C)C)C(O)C(C)O2)c2c(cc3c(c2O)C(=O)c2c(O)ccc(O)c2C3=O)C1C(=O)OC` (some centres not stated), the Potency result in [2] and in assay [3] was “inactive” each time. Moreover, the result in assay [4] was inactive.
Turning to `CN1[C@@H]2CC[C@H]1CC(NC(=O)c1nn(C)c3ccccc13)C2` (some centres not stated), the Potency result in [2] was “inactive”. Also, the molecule was called inactive in [5] and in [6].
Take `NC1C[C@H]1c1ccccc1` (some centres not stated): the Potency result in assay [2] and in assay [3] was “inactive” throughout. Moreover, in [4], the molecule was classed as inactive.
As for `CCC(=O)OC1CCC2C3CCc4cc(O)ccc4C3CC[C@]12C` (some centres not stated), the Potency entry in assay [1] was “inactive”.
With `CC(=O)OC1C2CCC3C1(CC(O)[C@@]1(O)[C@@H](CC(O)C1(C)C)[C@]3(C)O)C[C@@]2(C)O` (some centres not stated), the Potency entry in [2] and in assay [3] was “inactive” each time. In addition, the call in [4] was inactive.
On to `C[C@@]12C=CC(=O)C=C1CCC1C2CC[C@]2(C)C(=O)CCC12` (some centres not stated), for which the Potency entry in assay [2] and in [3] was “inactive” each time. Also, in assay [4], the molecule was called inactive.
On to `c1ccc(CN2CCC3(CCc4ccccc43)CC2)cc1`, for which the Potency result in [2] is “inactive”. Further, the Potency was 6.3 nM (active) in [7] and 2510 nM (active) in assay [8].
As to `O=C1c2ccccc2-c2cc([N+](=O)[O-])c([N+](=O)[O-])cc21`, the Potency was 501 nM (active) in assay [2], 3160 nM (active) in assay [7] and 398 nM (active) in assay [8]. The activity change, positive = activation in assay [1] was -119% [at 11.4 µM].
Consider `C=CCc1cc(OC)c2c(c1OC)OCO2`, for which the Potency in [2] was 7940 nM (active). For the same molecule, the Potency entry in assay [3] was “inactive”. Moreover, the molecule was called inactive in assay [4].
Consider `COC(=O)[C@]1(C)CC[C@@]2(C)CC[C@@]3(C)C4=CCc5c(cc(O)c(O)c5C)[C@]4(C)CC[C@@]3(C)C2C1` (some centres not stated), for which the Potency entry in assay [1] and in [3] was “inactive” throughout. In addition, the call in assay [4] was inactive.
`CC(=O)[C@]1(O)CC[C@@H]2[C@H]3C[C@@H](C)C4=CC(=O)CC[C@@]4(C)[C@H]3[C@@H](O)C[C@]21C`: in assay [1], the activity change, positive = activation is -33% [at 11.4 µM].
Take `COC1C=CC23c4cc5c(cc4CN(CC2O)C3C1)OCO5` (configuration not stated): the Potency result in assay [1] is “inactive”.
The same measure, in the same setting: then `C[C@@]12CC[C@@H]3c4ccc(O)cc4C[C@H](CCCCCCCCCS(=O)CCCC(F)(F)C(F)(F)F)[C@H]3[C@@H]1CC[C@@H]2O` (some centres not stated), with “inactive”.
In the case of `C[C@@H](COc1ccccc1)N(CCCl)Cc1ccccc1`, in [7], the Potency is 1580 nM (active). For the same molecule, the molecule was classed as inactive in [5] and in assay [6].
Regarding `Clc1ccc(C(c2ccc(Cl)cc2)n2cc[n+](C[C@@H](OCc3ccc(Cl)cc3Cl)c3ccc(Cl)cc3Cl)c2)cc1`, the figures for the Potency in assay [7] and in assay [9] were 39.8 nM (active) and 14100 nM (active), respectively. Also, the molecule was called inactive in [5] and in assay [6].
Regarding `CCc1cc2c(nc1CC)CCN(CC/C(C)=N/OC)C2`, in [1], the activity change, positive = activation was -38.7% [at 11.4 µM].
Consider `CCCN1[C@H](C(=O)OC)C[C@@H]2CC[C@@H](O)C[C@@H]21`, for which the Potency result in assay [1] was “inactive”.
Consider `O=C(C[n+]1ccc2ccccc2c1)c1ccc2ccc3ccccc3c2c1`, for which, in assay [7], the Potency was 794 nM (active).
With `CC(C)c1cccc(O)c(=O)c1`, in assay [1], the Potency entry is “inactive”.
For the molecule `C=CCO[C@@H](Cn1ccnc1)c1ccc(Cl)cc1Cl`, the Potency entry in assay [1] is “inactive”. For the same molecule, in assay [7], the Potency was 5010 nM (active).
`COC(=O)[C@@H]1C[C@@]2(O)[C@H](O)[C@H](O)[C@H](O)C[C@H]2N1Cc1cccnc1`: in assay [1], the Potency entry is “inactive”.
Same read-out and setting: next, `C[C@@H]1Cc2ccccc2N1NC(=O)c1ccc(Cl)c(S(N)=O)c1` (some centres not stated): “inactive”.
`O=c1[nH]c(=O)n([C@H]2C[C@H](O)[C@H](CO)O2)cc1/C=C\Br`: the Potency result in assay [1] was “inactive”. Further, in [6], the result was inactive.
For `O=C(O)c1cc2c(cc1S(=O)(=O)O)[C@H]1[C@@H]([C@H]3[C@H]2[C@@]2(Cl)C(Cl)=C(Cl)[C@]3(Cl)C2(Cl)Cl)[C@]2(Cl)C(Cl)=C(Cl)[C@@]1(Cl)C2(Cl)Cl`, the activity change, positive = activation in assay [1] is -41.4% [at 11.4 µM].
